Measured values: article PMC7862700, “An all-to-all approach to the identification of sequence-specific readers for epigenetic DNA modifications on cytosine”

How the values were obtained:
Experiment in all cases: DAPPL (digital affinity profiling via proximity ligation, sequencing); 10 mM Tris-HCl pH 7.5, 50 mM NaCl, 1 mM DTT, 4% glycerol, room temperature, 30 min; GST-TFs on glutathione beads, 16-mer random dsDNA library, 0.1% formaldehyde crosslink after washing; high values mean tight binding
[1] = target: T1, FLI1 (Homo sapiens, UniProt Q01543 1-452); details: protein: recombinant; tags: N-terminal GST; dsDNA, one strand shown
T1 sequence: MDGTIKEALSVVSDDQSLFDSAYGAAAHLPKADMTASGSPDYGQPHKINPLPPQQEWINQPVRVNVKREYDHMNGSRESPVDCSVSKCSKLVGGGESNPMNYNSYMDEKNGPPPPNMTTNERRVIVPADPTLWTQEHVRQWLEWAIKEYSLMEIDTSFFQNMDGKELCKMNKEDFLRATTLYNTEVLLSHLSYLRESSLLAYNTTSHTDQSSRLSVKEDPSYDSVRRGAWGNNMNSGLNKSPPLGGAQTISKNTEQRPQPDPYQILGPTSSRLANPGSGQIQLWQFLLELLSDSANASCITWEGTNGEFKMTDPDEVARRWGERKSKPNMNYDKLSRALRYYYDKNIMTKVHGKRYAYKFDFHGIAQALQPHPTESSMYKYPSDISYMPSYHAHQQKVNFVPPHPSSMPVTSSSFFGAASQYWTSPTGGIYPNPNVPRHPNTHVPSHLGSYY
Summary of the method: (§1)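 Binding signal is given per hexamer as its read frequency for a factor divided by its frequency in the tag-only sample. GST-fused human transcription factors were expressed in yeast, captured on glutathione beads, barcoded with DNA and pooled with that sample, then incubated with 200 nmole of a 16-mer random double-stranded DNA library in Tris/NaCl/DTT/glycerol buffer for 30 min at room temperature. The pools were then washed, crosslinked, proximity-ligated, amplified by PCR and sequenced on an Illumina NextSeq500.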

[2] = target: T2, ELK1 (Homo sapiens, UniProt P19419 1-428); details: protein: recombinant; tags: N-terminal GST; dsDNA, one strand shown
T2 sequence: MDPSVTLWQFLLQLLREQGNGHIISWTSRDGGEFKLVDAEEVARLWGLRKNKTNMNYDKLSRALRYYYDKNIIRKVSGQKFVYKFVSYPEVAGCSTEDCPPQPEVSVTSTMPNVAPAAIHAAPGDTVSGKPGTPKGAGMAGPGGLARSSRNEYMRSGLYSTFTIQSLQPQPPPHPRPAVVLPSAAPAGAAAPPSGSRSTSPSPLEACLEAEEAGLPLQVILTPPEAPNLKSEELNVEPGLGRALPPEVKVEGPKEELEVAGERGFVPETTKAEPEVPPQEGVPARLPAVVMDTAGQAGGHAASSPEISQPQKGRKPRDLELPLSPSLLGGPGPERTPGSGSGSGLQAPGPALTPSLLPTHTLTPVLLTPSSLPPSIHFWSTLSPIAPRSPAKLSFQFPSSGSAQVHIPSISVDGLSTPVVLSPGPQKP
Summary of the method: as §1

[3] = target: T3, GABPA (Homo sapiens, UniProt Q06546 1-454); details: protein: recombinant; tags: N-terminal GST; dsDNA, one strand shown
T3 sequence: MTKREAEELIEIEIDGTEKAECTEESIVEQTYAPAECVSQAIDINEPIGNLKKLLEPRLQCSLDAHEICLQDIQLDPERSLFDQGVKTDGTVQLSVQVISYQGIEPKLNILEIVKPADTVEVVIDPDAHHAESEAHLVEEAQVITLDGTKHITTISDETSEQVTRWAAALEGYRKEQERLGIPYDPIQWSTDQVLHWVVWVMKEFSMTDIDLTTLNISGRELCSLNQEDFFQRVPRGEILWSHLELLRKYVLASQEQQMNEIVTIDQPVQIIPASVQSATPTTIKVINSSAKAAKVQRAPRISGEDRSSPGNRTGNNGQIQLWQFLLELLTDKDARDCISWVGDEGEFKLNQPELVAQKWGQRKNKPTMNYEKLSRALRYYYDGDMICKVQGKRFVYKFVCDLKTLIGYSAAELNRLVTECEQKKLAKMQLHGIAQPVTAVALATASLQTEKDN
Summary of the method: as §1

[4] = target: T4, ERG (Homo sapiens, UniProt P11308 1-479); details: protein: recombinant; tags: N-terminal GST; dsDNA, one strand shown
T4 sequence: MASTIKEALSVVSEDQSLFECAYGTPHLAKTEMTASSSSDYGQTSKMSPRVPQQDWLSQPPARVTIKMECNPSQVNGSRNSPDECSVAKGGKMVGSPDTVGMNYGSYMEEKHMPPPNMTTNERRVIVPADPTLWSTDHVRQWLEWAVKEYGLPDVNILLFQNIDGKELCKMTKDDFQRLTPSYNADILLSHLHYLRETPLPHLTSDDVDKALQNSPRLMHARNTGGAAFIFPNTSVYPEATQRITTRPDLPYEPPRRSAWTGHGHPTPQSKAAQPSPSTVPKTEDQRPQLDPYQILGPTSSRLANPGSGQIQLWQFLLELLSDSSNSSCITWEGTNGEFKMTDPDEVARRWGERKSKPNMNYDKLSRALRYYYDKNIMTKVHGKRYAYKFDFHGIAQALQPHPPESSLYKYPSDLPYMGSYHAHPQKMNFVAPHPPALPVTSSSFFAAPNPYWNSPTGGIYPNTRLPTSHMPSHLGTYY
Summary of the method: as §1

[5] = target: ELF1 (Homo sapiens, UniProt P32519 1-619); details: protein: recombinant; tags: N-terminal GST; dsDNA, one strand shown
Chain of ELF1 (P32519 whole entry): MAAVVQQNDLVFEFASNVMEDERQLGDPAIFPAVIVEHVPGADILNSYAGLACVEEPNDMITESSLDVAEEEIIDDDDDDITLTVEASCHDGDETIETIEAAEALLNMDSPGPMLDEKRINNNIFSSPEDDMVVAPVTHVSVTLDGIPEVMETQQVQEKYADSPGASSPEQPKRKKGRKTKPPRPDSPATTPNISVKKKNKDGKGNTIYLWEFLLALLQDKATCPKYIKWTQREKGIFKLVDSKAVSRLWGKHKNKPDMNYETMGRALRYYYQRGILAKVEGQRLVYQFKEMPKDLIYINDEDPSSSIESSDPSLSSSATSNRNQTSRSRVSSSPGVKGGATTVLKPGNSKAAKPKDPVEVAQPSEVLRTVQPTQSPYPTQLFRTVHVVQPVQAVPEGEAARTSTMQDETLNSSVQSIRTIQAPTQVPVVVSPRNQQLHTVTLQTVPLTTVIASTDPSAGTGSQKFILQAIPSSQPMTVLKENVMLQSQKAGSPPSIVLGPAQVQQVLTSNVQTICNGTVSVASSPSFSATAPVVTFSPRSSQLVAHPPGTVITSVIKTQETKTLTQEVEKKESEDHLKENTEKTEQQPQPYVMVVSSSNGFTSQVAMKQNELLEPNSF
Summary of the method: as §1

[6] = target: T5, EHF (Homo sapiens, UniProt Q9NZC4 1-300); details: protein: recombinant; tags: N-terminal GST; dsDNA, one strand shown
T5 sequence: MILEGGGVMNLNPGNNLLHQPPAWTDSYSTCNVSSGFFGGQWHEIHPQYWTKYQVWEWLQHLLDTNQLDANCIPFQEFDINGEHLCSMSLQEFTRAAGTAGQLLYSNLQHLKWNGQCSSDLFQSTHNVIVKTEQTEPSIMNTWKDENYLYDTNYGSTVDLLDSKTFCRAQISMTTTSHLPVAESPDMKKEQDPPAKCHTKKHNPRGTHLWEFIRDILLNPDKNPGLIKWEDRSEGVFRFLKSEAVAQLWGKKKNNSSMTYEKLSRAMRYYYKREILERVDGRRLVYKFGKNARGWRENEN
Summary of the method: as §1

[7] = target: SPI1 (Homo sapiens, UniProt P17947 1-270); details: protein: recombinant; tags: N-terminal GST; dsDNA, one strand shown
Summary of the method: as §1

[8] = target: SPIB (Homo sapiens, UniProt Q01892 1-262); details: protein: recombinant; tags: N-terminal GST; dsDNA, one strand shown
Chain of SPIB (Q01892 whole entry): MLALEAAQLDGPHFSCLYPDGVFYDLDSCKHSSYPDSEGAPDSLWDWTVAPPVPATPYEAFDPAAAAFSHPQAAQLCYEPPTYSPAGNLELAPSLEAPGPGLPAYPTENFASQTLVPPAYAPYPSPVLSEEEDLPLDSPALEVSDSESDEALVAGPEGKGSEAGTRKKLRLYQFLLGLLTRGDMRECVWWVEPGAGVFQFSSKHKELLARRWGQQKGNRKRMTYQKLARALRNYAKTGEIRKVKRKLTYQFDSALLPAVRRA
Summary of the method: as §1

[9] = target: T6, ELK3 (Homo sapiens, UniProt P41970 1-407); details: protein: recombinant; tags: N-terminal GST; dsDNA, one strand shown
T6 sequence: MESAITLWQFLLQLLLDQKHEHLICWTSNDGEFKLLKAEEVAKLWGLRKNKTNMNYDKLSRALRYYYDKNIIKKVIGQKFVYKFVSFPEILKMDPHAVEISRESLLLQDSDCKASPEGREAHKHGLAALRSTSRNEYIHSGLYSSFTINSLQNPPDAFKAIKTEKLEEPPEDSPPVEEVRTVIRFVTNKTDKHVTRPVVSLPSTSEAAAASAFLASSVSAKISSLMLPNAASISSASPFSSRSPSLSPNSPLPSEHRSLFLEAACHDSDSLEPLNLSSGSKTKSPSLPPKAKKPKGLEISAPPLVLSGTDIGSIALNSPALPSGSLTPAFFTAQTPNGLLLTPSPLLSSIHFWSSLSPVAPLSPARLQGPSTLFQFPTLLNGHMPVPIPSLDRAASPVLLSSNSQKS
Summary of the method: as §1

[10] = target: T7, FEV (Homo sapiens, UniProt Q99581 1-238); details: protein: recombinant; tags: N-terminal GST; dsDNA, one strand shown
T7 sequence: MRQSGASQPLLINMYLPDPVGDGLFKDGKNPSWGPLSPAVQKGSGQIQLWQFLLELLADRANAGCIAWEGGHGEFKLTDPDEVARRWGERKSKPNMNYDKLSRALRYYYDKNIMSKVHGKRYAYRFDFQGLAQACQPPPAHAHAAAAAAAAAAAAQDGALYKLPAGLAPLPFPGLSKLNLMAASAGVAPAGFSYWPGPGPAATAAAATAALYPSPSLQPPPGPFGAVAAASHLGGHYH
Summary of the method: as §1

[11] = target: ETV5 (Homo sapiens, UniProt P41161 1-510); details: protein: recombinant; tags: N-terminal GST; dsDNA, one strand shown
Chain of ETV5 (P41161 whole entry): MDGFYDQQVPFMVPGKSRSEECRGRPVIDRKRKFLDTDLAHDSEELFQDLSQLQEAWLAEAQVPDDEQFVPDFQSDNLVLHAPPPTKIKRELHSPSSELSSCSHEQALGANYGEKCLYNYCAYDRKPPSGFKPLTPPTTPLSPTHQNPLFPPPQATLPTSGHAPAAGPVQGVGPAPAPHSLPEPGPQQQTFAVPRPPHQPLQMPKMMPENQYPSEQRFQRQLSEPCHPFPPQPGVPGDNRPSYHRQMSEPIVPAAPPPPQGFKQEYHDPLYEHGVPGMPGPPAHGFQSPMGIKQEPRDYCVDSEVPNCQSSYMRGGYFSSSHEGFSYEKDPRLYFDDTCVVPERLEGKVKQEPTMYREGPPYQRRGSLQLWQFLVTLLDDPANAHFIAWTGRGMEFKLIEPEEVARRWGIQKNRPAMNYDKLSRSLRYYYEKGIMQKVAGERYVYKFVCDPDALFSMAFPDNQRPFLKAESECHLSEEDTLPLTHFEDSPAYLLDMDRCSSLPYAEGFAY
Summary of the method: as §1

[12] = target: HSF1 (Homo sapiens, UniProt Q00613 1-529); details: protein: recombinant; tags: N-terminal GST; chain copies: 3; dsDNA, one strand shown
Chain of HSF1 (Q00613 whole entry): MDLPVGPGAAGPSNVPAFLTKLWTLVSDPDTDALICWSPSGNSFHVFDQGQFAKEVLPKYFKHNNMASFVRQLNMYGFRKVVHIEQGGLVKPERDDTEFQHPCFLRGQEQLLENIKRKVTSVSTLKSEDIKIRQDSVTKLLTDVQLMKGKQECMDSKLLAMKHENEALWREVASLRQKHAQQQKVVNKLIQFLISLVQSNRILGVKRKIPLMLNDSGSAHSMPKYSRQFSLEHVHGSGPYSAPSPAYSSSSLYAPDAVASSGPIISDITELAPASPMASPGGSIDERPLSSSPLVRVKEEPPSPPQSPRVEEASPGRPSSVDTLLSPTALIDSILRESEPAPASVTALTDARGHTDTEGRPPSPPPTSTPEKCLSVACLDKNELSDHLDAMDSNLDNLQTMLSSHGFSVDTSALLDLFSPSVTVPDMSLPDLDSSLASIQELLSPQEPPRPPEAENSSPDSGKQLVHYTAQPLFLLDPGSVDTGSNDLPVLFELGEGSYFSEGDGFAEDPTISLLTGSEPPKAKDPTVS
Summary of the method: as §1

[13] = target: T8, SPIC (Homo sapiens, UniProt Q8N5J4 1-248); details: protein: recombinant; tags: N-terminal GST; dsDNA, one strand shown
T8 sequence: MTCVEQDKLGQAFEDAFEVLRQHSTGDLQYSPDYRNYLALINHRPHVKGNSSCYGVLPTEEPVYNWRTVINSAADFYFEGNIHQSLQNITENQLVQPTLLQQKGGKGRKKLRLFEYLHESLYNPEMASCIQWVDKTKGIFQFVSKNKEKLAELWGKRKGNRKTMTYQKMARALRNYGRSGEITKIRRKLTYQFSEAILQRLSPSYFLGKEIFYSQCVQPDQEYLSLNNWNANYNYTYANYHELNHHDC
Summary of the method: as §1

[14] = target: ELF4 (Homo sapiens, UniProt Q99607 1-663); details: protein: recombinant; tags: N-terminal GST; dsDNA, one strand shown
Chain of ELF4 (Q99607 whole entry): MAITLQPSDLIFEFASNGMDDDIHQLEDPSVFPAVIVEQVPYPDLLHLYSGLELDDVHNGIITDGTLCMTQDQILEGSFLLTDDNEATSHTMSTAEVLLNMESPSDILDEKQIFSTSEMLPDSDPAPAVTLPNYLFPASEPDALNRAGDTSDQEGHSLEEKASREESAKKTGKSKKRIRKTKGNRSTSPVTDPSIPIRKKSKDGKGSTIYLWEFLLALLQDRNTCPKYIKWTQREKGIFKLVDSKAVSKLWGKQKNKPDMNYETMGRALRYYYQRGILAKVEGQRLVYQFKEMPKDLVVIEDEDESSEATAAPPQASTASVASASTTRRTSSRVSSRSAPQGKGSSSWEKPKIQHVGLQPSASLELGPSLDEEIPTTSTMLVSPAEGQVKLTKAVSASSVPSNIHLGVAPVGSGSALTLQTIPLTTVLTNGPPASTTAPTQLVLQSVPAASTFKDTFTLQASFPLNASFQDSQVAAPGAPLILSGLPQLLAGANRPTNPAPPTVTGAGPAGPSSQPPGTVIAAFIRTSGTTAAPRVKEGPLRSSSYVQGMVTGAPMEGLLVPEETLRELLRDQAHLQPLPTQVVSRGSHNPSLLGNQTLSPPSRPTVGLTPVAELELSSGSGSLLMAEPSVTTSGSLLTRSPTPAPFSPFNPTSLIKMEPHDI
Summary of the method: as §1

[15] = target: T9, ELK4 (Homo sapiens, UniProt P28324-2 1-405); details: protein: recombinant; tags: N-terminal GST; dsDNA, one strand shown
T9 sequence: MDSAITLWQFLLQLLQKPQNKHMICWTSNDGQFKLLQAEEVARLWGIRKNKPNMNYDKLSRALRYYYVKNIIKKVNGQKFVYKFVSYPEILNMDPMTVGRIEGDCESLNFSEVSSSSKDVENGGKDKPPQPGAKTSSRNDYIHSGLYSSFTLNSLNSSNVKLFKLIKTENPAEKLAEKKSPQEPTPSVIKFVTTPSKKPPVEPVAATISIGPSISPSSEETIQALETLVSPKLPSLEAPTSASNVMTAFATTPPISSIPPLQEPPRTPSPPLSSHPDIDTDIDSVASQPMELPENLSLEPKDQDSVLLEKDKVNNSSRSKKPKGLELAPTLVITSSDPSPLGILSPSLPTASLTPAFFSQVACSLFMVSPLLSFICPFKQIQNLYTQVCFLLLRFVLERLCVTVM
Summary of the method: as §1

[16] = target: T10, ETV2 (Homo sapiens, UniProt O00321 1-342); details: protein: recombinant; tags: N-terminal GST; dsDNA, one strand shown
T10 sequence: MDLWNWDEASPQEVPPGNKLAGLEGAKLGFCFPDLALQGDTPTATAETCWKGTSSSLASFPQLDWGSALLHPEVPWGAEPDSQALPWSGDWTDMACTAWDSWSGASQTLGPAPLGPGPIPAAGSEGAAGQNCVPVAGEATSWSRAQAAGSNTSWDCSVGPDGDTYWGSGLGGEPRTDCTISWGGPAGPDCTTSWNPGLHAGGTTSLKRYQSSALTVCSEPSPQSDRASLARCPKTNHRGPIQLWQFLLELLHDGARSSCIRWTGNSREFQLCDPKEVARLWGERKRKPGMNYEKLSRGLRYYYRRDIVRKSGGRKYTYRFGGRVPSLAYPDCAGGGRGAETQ
Summary of the method: as §1

[17] = target: T11, ELF3 (Homo sapiens, UniProt P78545 1-371); details: protein: recombinant; tags: N-terminal GST; dsDNA, one strand shown
T11 sequence: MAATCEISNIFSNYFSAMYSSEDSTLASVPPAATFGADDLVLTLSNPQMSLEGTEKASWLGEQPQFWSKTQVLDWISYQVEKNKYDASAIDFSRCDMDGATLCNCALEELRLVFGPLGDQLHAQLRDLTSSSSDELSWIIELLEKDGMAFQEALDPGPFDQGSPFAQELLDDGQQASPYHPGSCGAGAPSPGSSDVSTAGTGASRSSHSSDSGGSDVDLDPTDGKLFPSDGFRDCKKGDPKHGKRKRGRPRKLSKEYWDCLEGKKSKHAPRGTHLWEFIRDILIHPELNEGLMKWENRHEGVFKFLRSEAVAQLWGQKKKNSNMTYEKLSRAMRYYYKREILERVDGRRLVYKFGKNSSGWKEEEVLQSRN
Summary of the method: as §1

[18] = target: CRX (Homo sapiens, UniProt O43186 1-299); details: protein: recombinant; tags: N-terminal GST; dsDNA, one strand shown
Chain of CRX (O43186 whole entry): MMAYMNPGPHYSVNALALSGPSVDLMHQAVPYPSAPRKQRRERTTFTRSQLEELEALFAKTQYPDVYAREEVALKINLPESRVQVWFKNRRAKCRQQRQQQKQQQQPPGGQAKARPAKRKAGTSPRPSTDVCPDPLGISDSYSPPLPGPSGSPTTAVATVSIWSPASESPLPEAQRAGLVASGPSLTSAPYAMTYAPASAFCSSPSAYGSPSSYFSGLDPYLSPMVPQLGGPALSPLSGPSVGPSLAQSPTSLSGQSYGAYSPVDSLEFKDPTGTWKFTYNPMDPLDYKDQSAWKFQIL
Summary of the method: as §1

[19] = target: ETV1 (Homo sapiens, UniProt P50549 1-477); details: protein: recombinant; tags: N-terminal GST; dsDNA, one strand shown
Chain of ETV1 (P50549 whole entry): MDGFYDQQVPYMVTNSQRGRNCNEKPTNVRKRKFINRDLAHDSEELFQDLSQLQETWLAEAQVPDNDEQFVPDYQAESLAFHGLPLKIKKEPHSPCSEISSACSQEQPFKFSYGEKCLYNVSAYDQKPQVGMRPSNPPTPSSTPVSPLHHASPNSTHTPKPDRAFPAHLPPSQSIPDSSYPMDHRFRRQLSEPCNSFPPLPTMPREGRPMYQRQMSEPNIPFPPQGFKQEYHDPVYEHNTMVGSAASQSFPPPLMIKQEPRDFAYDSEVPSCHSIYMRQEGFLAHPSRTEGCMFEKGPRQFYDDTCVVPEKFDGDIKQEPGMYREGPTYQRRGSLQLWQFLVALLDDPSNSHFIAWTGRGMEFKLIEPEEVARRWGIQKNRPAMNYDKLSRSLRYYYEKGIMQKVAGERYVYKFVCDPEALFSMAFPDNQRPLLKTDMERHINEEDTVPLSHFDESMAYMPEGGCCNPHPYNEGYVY
Summary of the method: as §1

## TATGGG
[1]
  binding signal: 1.23 fold enrichment (6-mer frequency, TF over GST control)
[2]
  binding signal: 1.06 fold enrichment (6-mer frequency, TF over GST control)
[3]
  binding signal: 1.25 fold enrichment (6-mer frequency, TF over GST control)
[4]
  binding signal: 1.15 fold enrichment (6-mer frequency, TF over GST control)
[5]
  binding signal: 1.16 fold enrichment (6-mer frequency, TF over GST control)
[6]
  binding signal: 1.37 fold enrichment (6-mer frequency, TF over GST control)
[7]
  binding signal: 1.21 fold enrichment (6-mer frequency, TF over GST control)
[8]
  binding signal: 1.27 fold enrichment (6-mer frequency, TF over GST control)
[9]
  binding signal: 1.18 fold enrichment (6-mer frequency, TF over GST control)
[10]
  binding signal: 1.13 fold enrichment (6-mer frequency, TF over GST control)
[11]
  binding signal: 1.18 fold enrichment (6-mer frequency, TF over GST control)
[12]
  binding signal: 1.1 fold enrichment (6-mer frequency, TF over GST control)
[13]
  binding signal: 1.32 fold enrichment (6-mer frequency, TF over GST control)
[14]
  binding signal: 1.18 fold enrichment (6-mer frequency, TF over GST control)
[15]
  binding signal: 1.14 fold enrichment (6-mer frequency, TF over GST control)
[16]
  binding signal: 1.11 fold enrichment (6-mer frequency, TF over GST control)
[17]
  binding signal: 1.18 fold enrichment (6-mer frequency, TF over GST control)
[18]
  binding signal: 1.36 fold enrichment (6-mer frequency, TF over GST control)
[19]
  binding signal: 1.2 fold enrichment (6-mer frequency, TF over GST control)
